Bioassay records (PubChem BioAssay)
ELG1 repair inh = qHTS screen for small molecules that inhibit ELG1-dependent DNA repair in human embryonic kidney (HEK293T) cells expressing luciferase-tagged ELG1 | Potency, µM (highest dose often 46.1 µM), actives largely listed as inhibitors | 330,000 compounds, 2.3% hits | HEK293T ELG1-luciferase reporter, luminescence, 16 h; DNA damage induced by 5-fluorouridine; also: nearly all actives have a fitted effect of over 55% in size
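Luminescence from the luciferase reporter, measured 30 min after ONE-Glo reagent at room temperature, was the read-out. Beforehand, 2,000 cells per well were exposed for 16 hr at 37 °C to 5-fluorouridine together with compound or vehicle.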
Nrf2 inh = Nrf2 qHTS screen for inhibitors | A549 ARE-Fluc reporter, luciferase luminescence, 18-24 h | Potency, µM (doses to about 46 µM), most hits filed as inhibitors | 360,000 compounds, 2.1% hits | AID 504444, 2011; also: nearly all actives have a fitted effect of over 60% in size
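Nrf2 activity is the BugLite luminescence, read 15 min after reagent at room temperature, following CellTiter-Fluor cytotoxicity readout (30 min, 37C). Compound titrations were applied for 18-24 h to 5000 A549 ARE_Fluc cells/well in 5% FBS OPTI-MEM.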
A549 tox = Nrf2 qHTS screen for inhibitors: counterscreen for cytotoxicity | A549 ARE-Fluc cells, CellTiter-Fluor viability, 18-24 h | Potency, µM (doses to about 46 µM), most hits filed as inhibitors | 390,000 compounds, 0.16% hits | AID 504648, 2011
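A549 ARE-Fluc cells in 5% FBS OPTI-MEM, 5000 cells/well, rested 2 h then exposed to compounds in concentration-response for 18-24 h at 37 °C. Viability by CellTiter-Fluor fluorescence (Ex 405/Em 525) after 30 min; luciferase luminescence (BugLite, 15 min, RT) read afterwards.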
Nrf2 activator = qHTS of Nrf2 Activators; 410,000 compounds, 0.31% hits; AREc32 ARE-luciferase reporter (MCF7-derived line), luminescence, 24 h; Potency, µM (top dose mostly 46.1 µM), usual class: activators; AID 624171, 2012; also: nearly all actives have a fitted effect of over 65% in size
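Luminescent ARE reporter assay in AREc32_Fluc cells: overnight plating at 37 deg C, 24 hr compound incubation, Steady-Glo added, 30 min RT before reading.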
Of the large screens only hits and unclear results are named; the others gave an inactive call. Hits are enriched below; roughly 3.7% of the tested compounds scored in any of these assays. Calls follow the shape of the dose curve; as a rule, active = well fitted curve in the direction sought with a large enough effect; inconclusive = small, poorly fitted or top-dose-only effect, or another doubt; inactive = no such curve, though single readings can be large; an effect the other way counts as inactive or inconclusive.

Cc1ccc(Cn2nnc3c(=O)[nH]c(C4CCN(S(=O)(=O)Cc5ccccc5)CC4)nc32)cc1	ELG1 repair inh 14.6µM
CN(C)S(=O)(=O)c1cccc(NC(=O)c2ccc(S(=O)(=O)N3CCCCC3)cc2)c1	ELG1 repair inh inconclusive, Nrf2 inh inconclusive
CC(=O)c1ccc(OCC(O)CN2CCN(CCN3C(=O)c4cccc5cccc(c45)C3=O)CC2)cc1 (stereo not drawn)	ELG1 repair inh 23.1µM, Nrf2 inh inconclusive, Nrf2 activator inconclusive
CCOC(=O)N1CCC(n2c(SCC(=O)OCc3ccccc3)nc3ccsc3c2=O)CC1	ELG1 repair inh 23µM (no result: Nrf2 inh)
CCOC(=O)CN(C(=O)CSc1nnc2c(n1)[nH]c1c(C)cc(C)cc12)c1ccccc1	ELG1 repair inh 16µM (no result: Nrf2 inh, A549 tox, Nrf2 activator)
CCOC(=O)/C(=C/C1=CC(=C/N(C)C)/C(=O)O1)C(C)=O	A549 tox inconclusive
COc1ccc(OC)c(C(=O)COC(=O)c2ccccc2O)c1	ELG1 repair inh inconclusive, Nrf2 activator 13µM
O=C(O)c1ccc(COc2ccc3ccccc3c2/C=C2/NC(=O)N(Cc3ccc(F)cc3)C2=O)cc1	ELG1 repair inh inconclusive, Nrf2 inh 21µM
Cc1cc(NC(=O)CSc2nc(C(C)C)nc3sc(C)c(C)c23)no1	Nrf2 inh 14.6µM, A549 tox inconclusive
COC(CN1C(=O)C(=O)/C(=C(/O)c2ccccc2)C1c1ccccn1)OC (stereo not drawn)	none
CC(=O)/C=C/c1ccccc1Oc1c(F)c(F)nc(F)c1F	ELG1 repair inh inconclusive, Nrf2 activator 7.9µM
COc1ccc(-c2cc(N)n(S(=O)(=O)c3ccc(F)cc3)n2)cc1OC	ELG1 repair inh 5.8µM, Nrf2 inh 16µM
COc1cc(SC)ccc1C(=O)N1CCN(c2ccc(O)cc2)CC1	ELG1 repair inh 20.6µM, Nrf2 inh inconclusive
CCN(C(=O)COC(=O)c1ccc[nH]c1=O)c1cccc2ccccc12	none
COc1ccc(NC(=O)CCc2nc3ccccc3c(=O)[nH]2)cc1S(=O)(=O)N1CCCCC1	ELG1 repair inh 25.9µM, Nrf2 inh inconclusive
Cc1ccc(C(=O)NC2CCN(S(=O)(=O)c3ccccc3)CC2)cc1	none
Cc1c(Cl)sn(-c2ccc(Cl)cc2)c1=O	ELG1 repair inh inconclusive, Nrf2 inh 26µM, A549 tox inconclusive
COc1ccccc1CNC(=O)CC12CC3CC(CC(Br)(C3)C1)C2	none
CCCOc1cccc(-c2cc(C(=O)N/N=C/c3cccnc3)c3ccccc3n2)c1	ELG1 repair inh 16µM, Nrf2 inh inconclusive
COc1cc(/C=N/NC(=O)c2c(-c3c(Cl)cccc3Cl)noc2C)ccc1OCC(N)=O	none
COc1cccc(/C=N/NC(N)=S)c1OCc1cccc(Cl)c1	ELG1 repair inh inconclusive, Nrf2 inh 16µM
Cc1nc(CN(C)c2ncnc3cc(-c4ccc5c(c4)OCO5)ccc23)cs1	none (no result: ELG1 repair inh, Nrf2 activator)
Cc1ccc(-c2cc(NC=O)c3ncc(-c4cnn(C)c4)n3c2)cc1	none (no result: ELG1 repair inh, Nrf2 inh, A549 tox)
CCn1cc(C(=O)NCc2ccc3c(c2)OCO3)c(=O)c2cc(F)c(N3CCN(C(=O)c4ccco4)CC3)cc21	ELG1 repair inh 9.2µM, Nrf2 inh 16µM, A549 tox inconclusive
O=C(Nc1cccc(S(=O)(=O)N2CCCCC2)c1)c1ccc(S(=O)(=O)C(F)F)cc1	ELG1 repair inh 20.6µM, Nrf2 inh 18.4µM
CCN(CC)C(=O)c1ccc2c(=O)n(Cc3ccc4c(c3)OCO4)c(=S)[nH]c2c1	Nrf2 inh inconclusive
Cn1c(N/N=C/c2cccs2)cc(=O)n(C)c1=O	Nrf2 activator 7.9µM
CCOC(=O)C1C(C(C)=O)=C(c2ccccc2)c2ccccc2N1S(=O)(=O)C(F)(F)F (stereo not drawn)	none
COc1ccc(N2C[C@H](CSC)[C@@H](CC(=O)Nc3ccccc3)C2=O)cc1	none (no result: ELG1 repair inh, Nrf2 inh, A549 tox)
CCOc1ccc(C2C(=O)N(C3CCCCCC3)CC(=O)N2Cc2ccc(C)cc2)cc1OC (stereo not drawn)	none (no result: ELG1 repair inh, Nrf2 inh)
CCOc1cc(N2CCOCC2)c(OCC)cc1NC(=O)CN1CCSC1=O	none
CC(NC(=O)CN1C(=O)COc2ccc(Cl)cc21)c1ccccc1 (stereo not drawn)	none (no result: ELG1 repair inh)
Cc1cc(OCC(=O)N2CCN(c3ccccc3)CC2)c2c(C)c(C)c(=O)oc2c1	ELG1 repair inh inconclusive
COc1ccc(-c2sc3ccc(N4CCOCC4)cc3c2C#CC(C)(C)O)cc1	none
COc1ccc(-n2nc3c(c2NC(=O)C(C)Oc2ccccc2)CS(=O)(=O)C3)cc1 (stereo not drawn)	none
CCOc1ccc(NC(=S)N(CCN2CCOCC2)Cc2cc3cc4c(cc3[nH]c2=O)OCO4)cc1	ELG1 repair inh 21µM
